From PubChem BioAssay AID1781 (National Center for Advancing Translational Sciences (NCATS), 2009)
Inconclusive results are not listed. The source made the active and inactive calls. The call rests on the fitted dose curve; in most records, active means well fitted curve in the direction sought with a large enough effect; inconclusive means small, poorly fitted or top-dose-only effect, or effect the other way, or another doubt; inactive means no such curve, though single readings can be large or run the other way.

target: Pyruvate kinase PKLR (Homo sapiens) (UniProt P30613); experiment: Confirmation Concentration-Response Assay for Activators of Human Liver Pyruvate Kinase; details: purified hPK-L, Kinase-Glo ATP luminescence, 1 h; series mostly up to 57.5 µM
Description: Confirmatory assay NIH Chemical Genomics Center [NCGC] Matthew G. Vander Heiden, M.D., Ph.D. [Harvard Medical School, 77 Avenue Louis Pasteur, Boston, MA 02115] NCGC Assay Overview: Human pyruvate kinase liver (hPK-L) enzyme was supplied as a highly purified (>95% pure) preparation from Harvard Medical School and assayed for its ability to generate ATP from ADP using phosphoenolpyruvate (PEP) as a substrate. ATP generation was detected in a coupled reaction by luciferase-mediated luminescence, an ATP-dependent process. Pyruvate kinase substrates, PEP and ADP, were present in the assay at Km and approximately 10-fold below Km respectively. The enzyme was assayed at an intermediate level of activity to screen for both inhibitors and activators.
NCGC Assay Protocol Summary for L-isoform: Three uL of substrate mix (at r.t.) in assay buffer (50 mM Imidazole pH7.2, 50 mM KCl, 7 mM MgCl2, 0.01% Tween 20, 0.05% BSA) was dispensed into white solid bottom 1,536 well microtiter plates so that the final concentrations of substrates in the assay were 0.1 mM ADP and 0.5 mM PEP. 23 nL of compound were delivered by a pin tool and 1 uL of enzyme mix (final concentration of 0.1 nM) in assay buffer (4 degree Celsius) was added. Plates were incubated at room temperature for 1 hour. Two uL of detection mix (Kinase-Glo, Promega; at 4 degree Celsius protected from light) was added and luminescence read by a ViewLux (Perkin Elmer) at 1 second exposure/plate. Data were normalized to the uninhibited (row 31). Additionally, a no enzyme and 5-fold enzyme control was dispensed in row 32, split equally between the two conditions.

Pyruvate kinase PKLR (Homo sapiens), sequence (P30613 whole entry, looked up): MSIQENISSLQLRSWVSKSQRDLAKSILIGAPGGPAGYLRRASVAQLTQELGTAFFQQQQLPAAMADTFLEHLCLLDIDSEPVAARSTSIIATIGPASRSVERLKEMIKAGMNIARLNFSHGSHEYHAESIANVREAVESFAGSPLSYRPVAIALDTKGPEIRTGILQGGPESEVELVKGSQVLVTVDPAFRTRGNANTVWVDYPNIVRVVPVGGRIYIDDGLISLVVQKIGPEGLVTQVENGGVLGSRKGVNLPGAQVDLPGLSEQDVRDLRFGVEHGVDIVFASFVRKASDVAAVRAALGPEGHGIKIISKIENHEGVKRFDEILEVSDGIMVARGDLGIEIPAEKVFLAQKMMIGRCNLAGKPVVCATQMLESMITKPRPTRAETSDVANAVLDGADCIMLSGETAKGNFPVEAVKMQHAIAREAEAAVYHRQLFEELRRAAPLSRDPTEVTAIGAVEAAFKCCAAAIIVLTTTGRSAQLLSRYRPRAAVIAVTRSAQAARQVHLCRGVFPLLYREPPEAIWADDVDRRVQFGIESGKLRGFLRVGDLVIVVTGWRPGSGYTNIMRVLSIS

outcome, inactive:
O=S(=O)(NC1CCN(S(=O)(=O)c2ccc3c(c2)OCCO3)CC1)c1c(F)cccc1F, Cn1c2cc(C=O)sc2c2cnn(Cc3ccccc3F)c(=O)c21, O=S(=O)(c1ccc2c(c1)OCCCO2)N1CCN(S(=O)(=O)c2c(F)cccc2F)CC1, Cn1c2ccsc2c2cnn(Cc3ccccc3F)c(=O)c21, Cn1c2cc([N+](=O)[O-])sc2c2cnn(Cc3ccccc3F)c(=O)c21, Cc1cc2c(s1)c1cnn(Cc3ccc(F)cc3F)c(=O)c1n2C, Cc1cc2c(s1)c1cnn(Cc3ccccc3F)c(=O)c1n2C, CN1CCOc2ccc(S(=O)(=O)N3CCN(S(=O)(=O)c4c(F)cccc4F)CC3)cc21, Cc1cc2c(s1)c1cnn(Cc3ccccc3Cl)c(=O)c1n2C, Cc1cc2c(s1)c1cnn(Cc3cccc(Cl)c3)c(=O)c1n2C, Cc1cc2c(s1)c1cnn(Cc3ccc(S(C)(=O)=O)cc3)c(=O)c1n2C, C[C@@H]1CN(S(=O)(=O)c2ccc3c(c2)OCCO3)CCN1S(=O)(=O)c1c(F)cccc1F, Cc1cc2c(s1)c1cnn(Cc3c(F)cccc3F)c(=O)c1n2C, COc1ccc(S(=O)(=O)N2CCN(S(=O)(=O)c3ccc(OC)cc3)CC2)cc1, O=C(c1ccc2c(c1)OCCO2)N1CCN(S(=O)(=O)c2c(F)cccc2F)CC1, O=S(=O)(NCCCCCCNS(=O)(=O)c1c(F)cccc1F)c1ccc2c(c1)OCCO2, COc1ccc(S(=O)(=O)N2CCN(S(=O)(=O)c3c(F)cccc3F)CC2)cc1, O=S(=O)(NC1CCN(S(=O)(=O)c2ccc3c(c2)OCCO3)C1)c1c(F)cccc1F (stereo not given), Cc1ccc(Cn2ncc3c4sc(C)cc4n(C)c3c2=O)c(C)c1, Cc1cc2c(s1)c1cnn(Cc3ccc(C(C)C)cc3)c(=O)c1n2C, Cc1cc2c(s1)c1cnn(-c3ccccc3)c(=O)c1n2C, Cc1cc2c(s1)c1cnn(Cc3ccc(-c4ccccc4)cc3)c(=O)c1n2C, O=S(=O)(NC1CCN(S(=O)(=O)c2c(F)cccc2F)C1)c1ccc2c(c1)OCCO2 (stereo not given), CSc1cc2c(s1)c1cnn(Cc3ccccc3F)c(=O)c1n2C, CC(=O)c1cc2c(s1)c1cnn(Cc3ccccc3F)c(=O)c1n2C, Cc1cc2c(s1)c1cnn(Cc3ccccc3F)c(=O)c1n2C(C)C, Cn1c2cc(C#N)sc2c2cnn(Cc3ccccc3F)c(=O)c21, O=S(=O)(c1ccc2c(c1)OCCO2)N1CCN(S(=O)(=O)c2cccc[n+]2[O-])CC1, Cn1c2ccsc2c2ncn(Cc3ccccc3F)c(=O)c21, Cc1cc2[nH]c3c(=O)n(Cc4ccccc4F)ncc3c2s1, COc1cc2c(s1)c1cnn(Cc3ccccc3F)c(=O)c1n2C, COc1cc(F)c(S(=O)(=O)N2CCN(S(=O)(=O)c3ccc4c(c3)OCCO4)CC2)c(F)c1, Cn1ccc2cc(S(=O)(=O)N3CCN(S(=O)(=O)c4c(F)cccc4F)CC3)ccc21, Cc1cc2c(s1)c1cnn(Cc3cc(C(F)(F)F)cc(Cl)c3F)c(=O)c1n2C, O=S(=O)(c1cccc(C(F)(F)F)c1)N1CCN(S(=O)(=O)c2ccc3c(c2)OCCO3)CC1, CC(C)c1cc2c(s1)c1cnn(Cc3ccccc3F)c(=O)c1n2C, CCn1c2cc(C)sc2c2cnn(Cc3ccccc3F)c(=O)c21, Cn1c2cc(S(C)=O)sc2c2cnn(Cc3ccccc3F)c(=O)c21 (stereo not given), Cc1cc2c(s1)c1cnn(Cc3ccccc3)c(=O)c1n2C, Cn1c2cc(B(O)O)sc2c2cnn(Cc3ccccc3F)c(=O)c21
